gsp ag: agonists of gsp mutant (McCune-Albright syndrome); gsp mutant cells, cAMP HTRF, 30 min; Potency, µM (titrated, usually from 76.9 µM), for the others: top-dose activation (cAMP increase), usual class: activators; 340,000 tested, 0.13% active; active means well fitted activation curve with a large enough effect; inconclusive means small, poorly fitted or top-dose-only effect, or another doubt; inactive means no such curve, though single readings can be large or run the other way; cell line not stated here;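 further: phosphodiesterase inhibitor Ro 20-1724 added with compounds to block cAMP breakdown; potency means the concentration at half of the fitted maximal effect; nearly all actives have a fitted effect of over 60% in size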
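Cells in DMEM/10% FBS with G418 were pretreated with compounds in DMSO plus […] (300 uM stock) for 30 min at 37C. cAMP was measured by HTRF (cAMP-d2 plus anti-cAMP antibody-K) after 30 min at room temperature.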
RXFP1 antagonist: blocks the human relaxin receptor RXFP1; activity change, negative = inhibition, % at 57.5 µM; 350,000 tested, 0.59% active; HEK293-RXFP1, relaxin-stimulated cAMP HTRF, 30 min; stronger effect = lower value; AID 1259400;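 active means activity change of -60% or lower, but not beyond a set lower limit; inconclusive means change between -60% and -40%, or beyond the set limit; inactive means change above -40%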; further: on the % scale 0 is the no-effect control and ±100 the full control effect
Target sequence (Q9HBX9 whole entry, looked up): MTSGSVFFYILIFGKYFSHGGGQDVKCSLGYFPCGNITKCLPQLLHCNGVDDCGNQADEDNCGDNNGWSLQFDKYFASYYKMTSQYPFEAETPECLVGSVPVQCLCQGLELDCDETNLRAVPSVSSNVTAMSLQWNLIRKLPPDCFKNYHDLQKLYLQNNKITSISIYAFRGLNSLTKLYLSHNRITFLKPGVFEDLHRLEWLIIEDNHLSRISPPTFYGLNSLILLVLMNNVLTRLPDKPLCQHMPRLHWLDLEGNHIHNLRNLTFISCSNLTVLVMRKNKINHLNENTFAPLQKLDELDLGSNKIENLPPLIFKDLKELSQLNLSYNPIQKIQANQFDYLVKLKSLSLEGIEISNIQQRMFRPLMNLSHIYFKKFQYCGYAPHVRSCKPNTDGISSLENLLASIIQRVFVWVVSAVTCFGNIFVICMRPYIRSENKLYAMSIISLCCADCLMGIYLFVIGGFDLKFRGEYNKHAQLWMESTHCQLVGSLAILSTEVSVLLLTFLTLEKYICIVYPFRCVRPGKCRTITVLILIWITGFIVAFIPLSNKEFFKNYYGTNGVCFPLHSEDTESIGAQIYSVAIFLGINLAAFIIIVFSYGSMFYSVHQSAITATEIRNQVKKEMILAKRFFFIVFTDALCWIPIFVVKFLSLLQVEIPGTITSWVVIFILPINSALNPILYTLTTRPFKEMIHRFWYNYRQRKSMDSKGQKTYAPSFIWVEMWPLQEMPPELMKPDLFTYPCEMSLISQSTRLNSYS
CCT chaperon mod: modulators of cytosolic chaperonin (CCT/TRiC) activity; purified chaperonin ATPase assay, HTRF ADP detection, 30 min; activity change, % (no concentration beside the values), hits read low; 360,000 tested, 0.3% active; AID 651819; in the data active means activity change below about -30%; further: on the % scale 0 is the no-effect control and ±100 the full control effect
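We incubate TRiC, 40 or 20 nM final, with library compounds at 76 uM and 10 uM ATP for 30 min at 37 °C. ADP formed is detected with Transcreener HTRF reagents after 30 min at room temperature.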
Mm-Cpn inhibitor: M. maripaludis TRiC chaperonin inhibition. purified Mm-Cpn ATPase, ADP Transcreener TR-FRET. Potency, µM (series often up to 76.9 µM), for the others: top-dose activity, negative = inhibition, hits mostly inhibitors. 330,000 tested, 0.031% active; further: potency means the concentration at half of the fitted maximal effect; on the % scale 0 is the no-effect control and ±100 the full control effect; nearly all actives have a fitted effect of over 80% in size
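ATP (10 uM final) was added to archaeal chaperonin (25 nM final) after 10 min exposure to test compound at 37°C; after 30 min further incubation, ADP was detected by competitive TR-FRET.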
gsp antag: antagonizes gsp, the McCune-Albright syndrome mutation | gsp-mutant cells, cAMP HTRF, 30 min | Potency, µM (highest dose often 76.9 µM), for the others: at the top dose activity change, negative = inhibition, most hits filed as inhibitors | 340,000 tested, 0.4% active | AID 624288; calls by dose curve; cell line not stated here;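 further: intracellular cAMP measured with PDE inhibitor Ro 20-1724 present during compound exposure; potency means the concentration at half of the fitted maximal effect; on the % scale 0 is the no-effect control and ±100 the full control effect; nearly all actives have a fitted effect of over 65% in size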
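Cells, 2000/well, grown 16–24 h in DMEM 10% FBS with 0.5 mg/ml G418, then compounds plus […] (300 uM addition stock), 30 min at 37C. cAMP read by HTRF (cAMP-d2 and anti-cAMP antibody-K in lysis buffer) after 30 min RT.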
RXFP1 agonist: RXFP1 (human) receptor agonism. 370,000 tested, 0.3% active. Potency, µM (top dose mostly 57.5 µM), without a hit: at the top dose activation, hits mostly activators. Q9HBX9. AID 2676. HEK293T-RXFP1 cAMP TR-FRET, 30 min; response scale: percent of porcine relaxin response, buffer zero; further: potency means the concentration at half of the fitted maximal effect; on the % scale 0 is the no-effect control and ±100 the full control effect; nearly all actives have a fitted effect of over 60% in size
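HEK293 cells stably expressing RXFP1, treated 30 min at 37C with compounds plus PDE4 inhibitor Ro 20174; cAMP measured by HTRF TR-FRET. Normalized to buffer and 29 nM porcine relaxin; EC50 by Hill fit.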
The depositor's hits bear a star; ? = inconclusive; . = no result shown; [ ] = remark or other dose. Most compounds without a hit are left out; they make up all but 1.2% or so of the library. Unless noted, the call rests on the fitted dose curve; in most records, active means well fitted curve in the direction sought with a large enough effect; inconclusive means small, poorly fitted or top-dose-only effect, or another doubt; inactive means no such curve, though single readings can be large; an effect the other way counts as inactive or inconclusive.

SMILES	gsp ag	RXFP1 antagonist	CCT chaperon mod	Mm-Cpn inhibitor	gsp antag	RXFP1 agonist
COc1ccc(N2CCN(c3c4c(nc5nncn35)CCC4)CC2)cc1	.	-1	.	.	.	19%
CCc1ccc(-n2c(=O)c3sc4ccccc4c3n(CC(=O)NCc3ccccc3)c2=O)cc1	.	.	.	.	.	12%
O=C(CS(=O)(=O)c1ccc(Cl)cc1)Nc1nnc(-c2cccs2)o1	?	-75*	1	1%	1%	3%
Cc1cccc(OCCCCn2c(C3CC(=O)N(c4ccc(C)cc4C)C3)nc3ccccc32)c1 (stereo not given)	.	-21	.	.	.	-1%
COc1ccc2cc(CCNC(=O)c3cc4ccccc4o3)c(=O)[nH]c2c1	24%	-13	1	-23%	?	-1%
NC(=O)CCCCC1CCSS1 (stereo not given)	.	-101*	.	.	.	.
S=c1[nH]cnc2scc(-c3ccccc3)c12	6%	-73*	-1	-1%	-4%	2%
COc1cc(C(=O)Nc2ccccc2N2CCOCC2)ccc1OCC(=O)N1CCOCC1	-29%	-3	1	1%	-1%	2%
COc1ccccc1C(=O)NCCC(=O)Nc1nc2ccccc2[nH]1	9%[15.4 µM]	-86*	-2	-1%	-1%	1%
CCOc1ccc(NCc2nc3ccccc3n2CCOc2ccccc2)cc1	-54%	-4	0	-3%	-26%	0%
C[C@H](O)[C@@H]1CN2CCc3c([nH]c4ccc(-c5ccc6c(c5)OCO6)cc34)[C@@H]2C[C@@H]1N(C)C(=O)Nc1ccc(F)cc1	17%	-14	0	.	.	.
CCOC(=O)c1oc2ccc(S(=O)(=O)n3nc(-c4ccc(OC)cc4)cc3N)cc2c1C	-14%	.	0	1%	-16%	0%
CCOc1ccccc1Cn1c(=O)sc2ccccc21	-3%[15.4 µM]	-87*	-2	3%	?	-1%
COc1ccc(OC)c(NC(=O)CSc2n[nH]c(-c3ccccc3Cl)n2)c1	.	-22	.	.	.	12%
CCc1ccccc1NC(=O)c1ccc(Cn2nc(N3CCN(c4ccccc4)CC3)ccc2=O)o1	.	-23	.	.	.	0%
CCOc1cccc(C2c3c(-c4cc(C)ccc4O)n[nH]c3C(=O)N2Cc2ccco2)c1 (stereo not given)	.	-76*	.	.	.	3%
COc1ccc(OC)c(NC(=O)CCc2nc(-c3ccc(C)cc3)no2)c1	.	.	.	.	.	-2%
Cc1nn(C(C)C(=O)NCc2ccc(OC(C)C)cc2)c(=O)c2c1sc1ccccc12 (stereo not given)	.	-24	.	.	.	-3%
O=C(CCCCCn1c(=S)[nH]c2ccc(N3CCOCC3)cc2c1=O)NCc1ccc(Cl)cc1	-1%[15.4 µM]	-92*	-1	-2%	10%	14%
CCOC(=O)c1c(NC(=O)c2cccs2)sc2c1CCC2	12%	-4	-33*	?	4%	1%
CCOc1ccccc1NC(=O)Cn1c(=O)oc2cc(S(=O)(=O)NCc3ccccc3)ccc21	.	-18	.	.	.	-1%
CC(C)(C)c1nnc(NS(=O)(=O)c2ccc(N)cc2)s1	.	8	.	.	.	.
COc1ccc(CCN2CC(C(=O)NCC(c3ccccc3)N(C)C)CC2=O)cc1OC (stereo not given)	5%	-90*	-2	0%	5%	.
COc1ccccc1NC(=O)c1cccc(N2C(=O)C3C4C=CC(C4)C3C2=O)c1 (stereo not given)	?	-77*	-18	1%	-12%	-5%
Cc1cc(NC(=O)c2cnn(-c3ccccc3)c2-n2cccc2)ccc1Br	.	-18	.	.	.	-2%
SMILES	gsp ag	RXFP1 antagonist	CCT chaperon mod	Mm-Cpn inhibitor	gsp antag	RXFP1 agonist
Cc1ccc(-n2ncc(C(=O)NCCCN3CCc4ccccc4C3)c2C2CCN(C(=O)OC(C)(C)C)CC2)c(C)c1	.	?	.	.	.	-2%
N#C/C(=C(/O)c1ccco1)c1nc2ccccc2s1	-16%	3	0	-4%	35µM*	6%
O=C(CSCc1ccc(Cl)cc1)N/N=C/c1ccc(OCC(=O)Nc2ccccc2)cc1	19%	-16	-53*	-2%	-10%	0%
CCOC(=O)Cn1nnnc1CN(Cc1cccs1)Cc1cc2cc(C)ccc2[nH]c1=O	2%	7	-31*	0%	18%	1%
COc1ccc(C(=O)C2CCCN(C3Cc4ccccc4C3)C2)c(OC)c1 (stereo not given)	-10%[15.4 µM]	-65*	-4	-2%	-5%	1%
C=CCn1c(SCC(=O)N2CCOCC2)nnc1C(C)NC(=O)c1ccccc1 (stereo not given)	-40%[15.4 µM]	1	-47*	2%	18%	-1%
Cc1ccc2nc3c(cc2c1)c(NC(=O)c1ccccn1)nn3CC(C)C	19%	-9	-1	-9%	5%	-1%
Cc1cc(F)ccc1S(=O)(=O)Nc1ccc2oc3c(c2c1)CC(C)CC3 (stereo not given)	.	?	.	.	.	-4%
Cc1cc(NS(=O)(=O)c2ccc(NC(=O)COc3ccc(C#N)cc3)cc2)nc(C)n1	21%[15.4 µM]	-7	-32*	-3%	-4%	.
CCCc1cc(C(=O)Nc2c(C)nn(Cc3ccc(Cl)c(Cl)c3)c2C)no1	.	-10	.	.	.	0%
COc1ccc(-c2csc(NC(=O)CS(=O)(=O)c3ccccc3)n2)cc1OC	0%	2	-31*	.	.	.
COC(=O)c1cccc(NC(=O)NC(=O)c2ccccc2Cl)c1	22%	-6	0	2%	4%	1%
Fc1ccc(NC(=S)NC2CCN(Cc3ccccc3)CC2)cc1	-1%	-6	-2	0%	-3%	0%
O=C(c1ccc(Cl)c(S(=O)(=O)N2CCc3ccccc32)c1)N1CCN(c2ccccc2O)CC1	-8%[15.4 µM]	-15	-2	1%	?	.
NC(=S)N/N=C1\CC(c2ccc3c(c2)OCCO3)Oc2ccc(F)cc21 (stereo not given)	?	-21	0	-1%	-15%	1%
CC(=O)Oc1c(C)cc(Cl)cc1C(=O)Nc1ccc([N+](=O)[O-])cc1Cl	-26%	-16	0	2%	3.5µM*	6%
O=C(CC1N=C2c3ccccc3N=C(SCc3ccccc3Cl)N2C1=O)NCc1cccs1 (stereo not given)	.	-4	.	.	.	3%
CC(C)(CC(=O)NCc1ccc(Cl)cc1Cl)CC1=NS(=O)(=O)c2ccccc2N1	.	.	.	.	.	5%
O=C(Nc1nc2ccccc2s1)c1ccc(OCC2CCCO2)cc1 (stereo not given)	12%	-35	2	-9%	32µM*	1%
CCOC(=O)COc1ccc(CC)cc1C(=O)c1ccn2nc(-c3ccccc3)cc2n1	.	.	.	.	.	11%
N#C/C(=C\c1ccc[nH]1)C(=O)Nc1ccccc1Cl	?	-12	0	0%	32µM*	-4%
CCN1CCOC(=O)C1CC(=O)Nc1ccc(Br)cc1 (stereo not given)	.	-12	.	.	.	-4%
Cc1cc(Nc2cccc(C(F)(F)F)c2)nc2ccc(NC(=O)c3cncc(Br)c3)cc12	.	-6	.	.	.	7%

Bioassay records (PubChem BioAssay)
